From the supplement of paper PMC10849652
The full data set covers some 7,900 targets. This sample favours those with a hit. About 0.6% of all pairs of compound and target were hits. A number with no mark means an inactive call.

How the values were obtained:
Experiment in all cases: log2 fold change, soluble protein after heating vs DMSO (PISA); higher = thermal stabilisation; K562 cells, 10 uM, 30 min; active = over 0.2 and 3.5 SD of the protein, either way, in both replicates (recomputed)
[1] = compound: C1COCCN1CCN2C3=CC=CC=C3N=C2NC(=O)C4=CC(=CC=C4)[N+](=O)[O-] [IRAK-1-4 Inhibitor I]
Procedure, shortened: (§1)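 Aliquots of K562 cells (2×10^6 cells/mL) treated with 10 μM compound for 30 min were heated for 3 min over 48°C-58°C. After pooling and extraction in PBS with 0.5% NP-40 at 4°C, soluble protein from a 21,000xg, 90 min spin was quantified by TMTpro 16plex LC-MS/MS with channel sums equalised. Thermal stability is expressed against control samples, from duplicates, as a log2 fold change.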

[2] = compound: C=CC(=O)N1CCC[C@@H](n2nc(-c3ccc(Oc4ccccc4)cc3)c3c(N)ncnc32)C1 [ibrutinib]
Procedure, shortened: as §1

[3] = compound: CC(=O)c1cnc2ccc(-c3cc(Cl)c(O)c(Cl)c3)nc2c1N[C@H]1CC[C@H](CN(C)C)CC1
Procedure, shortened: as §1

[4] = compound: CC(C)(C)Cn1c(N)nc2ccc(-c3[nH]c(C(C)(C)C)nc3-c3ccc(F)cc3)nc21 [ralimetinib]
Procedure, shortened: as §1

[5] = compound: CC(C)(O)CC(=O)NCCn1ccc2ncnc(Nc3ccc(Oc4cccc(C(F)(F)F)c4)c(Cl)c3)c21
Procedure, shortened: as §1

[6] = compound: CC(C)C1=C2N=C(C=C(N2N=C1)NCC3=CC=CC=C3)NCCCCCCN
Procedure, shortened: as §1

[7] = compound: CC(C)C[C@@H](C=O)NC(=O)[C@H](CC(C)C)NC(=O)[C@H](CC(C)C)NC(=O)OCc1ccccc1
Procedure, shortened: as §1

[8] = compound: CC(C)N(C[C@H]1O[C@@H](n2cnc3c(N)ncnc32)[C@H](O)[C@@H]1O)[C@H]1C[C@@H](CCc2nc3cc(C(C)(C)C)ccc3[nH]2)C1 [pinometostat]
Procedure, shortened: as §1

[9] = compound: CC1=C(C(CC(=O)N1)C2=CC=C(C=C2)C(F)(F)F)C(=O)NC3=C(C=C4C(=C3)C=NN4)F
Procedure, shortened: as §1

[10] = compound: CC1=C(C2=C(C=C1)C(=O)C3=CC=CC=C3N2CCCN)C
Procedure, shortened: as §1

[11] = compound: CC1=C(C=C(C=C1)NC(=O)C2=CC(=CC=C2)C(C)(C)C#N)NC3=CC4=C(C=C3)N=CN(C4=O)C
Procedure, shortened: as §1

[12] = compound: CC1=C(C=C(C=C1)NC(=O)C2=CC(=CC=C2)N(C)C)NC(=O)C3=CC=C(C=C3)O
Procedure, shortened: as §1

[13] = compound: CC1=CC=C(C=C1)SC2=C3C=C(SC3=CN=C2)C(=O)N
Procedure, shortened: as §1

[14] = compound: CC1=NC(=CC=C1)C2=C(N=C(N2)C(C)(C)C)C3=CC4=NC=CN=C4C=C3
Procedure, shortened: as §1

[15] = compound: CCCCN(Cc1ccc(C(=O)NO)cc1)C(=O)Nc1ccccc1 [Nexturastat A]
Procedure, shortened: as §1

[16] = compound: CCCS(=O)(=O)Nc1ccc(F)c(C(=O)c2c[nH]c3ncc(-c4ccc(Cl)cc4)cc23)c1F [vemurafenib]
Procedure, shortened: as §1

[17] = compound: CCCS(=O)(=O)Nc1ccc(F)c(C(=O)c2c[nH]c3ncc(Cl)cc23)c1F
Procedure, shortened: as §1

[18] = compound: CCCc1cc(C)[nH]c(=O)c1CNC(=O)c1cc(-c2ccnc(N3CCN(C)CC3)c2)cc2c1cnn2C(C)C
Procedure, shortened: as §1

[19] = compound: CCN(CC)Cc1ccc2cc(COC(=O)Nc3ccc(C(=O)NO)cc3)ccc2c1 [givinostat]
Procedure, shortened: as §1

[20] = compound: CCN(CCCOc1ccc2c(Nc3cc(CC(=O)Nc4cccc(F)c4)[nH]n3)ncnc2c1)CCOP(=O)(O)O [barasertib]
Procedure, shortened: as §1

UniProt Q7Z7A3, sequence (Q7Z7A3 whole entry, looked up): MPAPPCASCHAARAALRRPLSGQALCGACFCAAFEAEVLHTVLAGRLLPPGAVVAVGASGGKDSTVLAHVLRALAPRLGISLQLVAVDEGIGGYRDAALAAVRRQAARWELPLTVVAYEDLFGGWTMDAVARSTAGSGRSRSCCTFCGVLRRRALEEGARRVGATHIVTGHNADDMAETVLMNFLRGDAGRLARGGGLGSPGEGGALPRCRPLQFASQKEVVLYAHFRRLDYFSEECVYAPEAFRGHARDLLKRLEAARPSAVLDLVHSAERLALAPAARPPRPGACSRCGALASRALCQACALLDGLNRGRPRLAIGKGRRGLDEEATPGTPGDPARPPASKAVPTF
UniProt Q9UK59, sequence (Q9UK59 whole entry, looked up): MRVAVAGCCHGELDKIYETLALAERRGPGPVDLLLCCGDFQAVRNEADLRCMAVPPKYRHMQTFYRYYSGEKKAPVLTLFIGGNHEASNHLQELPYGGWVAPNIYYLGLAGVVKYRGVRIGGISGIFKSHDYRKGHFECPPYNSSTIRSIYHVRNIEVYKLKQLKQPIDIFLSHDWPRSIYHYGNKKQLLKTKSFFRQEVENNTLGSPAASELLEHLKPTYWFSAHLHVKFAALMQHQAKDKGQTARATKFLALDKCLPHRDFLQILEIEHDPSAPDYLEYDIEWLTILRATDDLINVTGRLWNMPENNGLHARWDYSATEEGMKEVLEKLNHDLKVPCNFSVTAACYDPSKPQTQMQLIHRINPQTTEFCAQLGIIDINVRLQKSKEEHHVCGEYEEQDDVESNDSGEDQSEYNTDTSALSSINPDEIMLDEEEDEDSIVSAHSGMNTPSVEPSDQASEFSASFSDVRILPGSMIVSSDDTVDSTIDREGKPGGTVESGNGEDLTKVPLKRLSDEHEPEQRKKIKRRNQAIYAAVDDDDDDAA
UniProt Q96F86, sequence (Q96F86 whole entry, looked up): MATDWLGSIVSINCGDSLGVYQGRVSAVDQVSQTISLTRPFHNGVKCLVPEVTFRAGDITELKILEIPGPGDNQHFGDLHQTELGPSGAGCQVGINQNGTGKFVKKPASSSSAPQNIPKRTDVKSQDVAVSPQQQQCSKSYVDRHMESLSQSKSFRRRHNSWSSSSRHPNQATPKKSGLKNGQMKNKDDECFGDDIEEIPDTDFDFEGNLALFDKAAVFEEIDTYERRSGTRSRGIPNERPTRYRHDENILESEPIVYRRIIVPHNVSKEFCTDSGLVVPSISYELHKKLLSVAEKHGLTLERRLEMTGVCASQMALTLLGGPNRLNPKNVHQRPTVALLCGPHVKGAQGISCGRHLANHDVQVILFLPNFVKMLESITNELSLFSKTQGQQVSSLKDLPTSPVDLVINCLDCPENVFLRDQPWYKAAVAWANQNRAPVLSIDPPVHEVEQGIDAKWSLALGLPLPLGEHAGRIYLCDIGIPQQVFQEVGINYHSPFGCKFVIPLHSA
UniProt P18074, sequence (P18074 whole entry, looked up): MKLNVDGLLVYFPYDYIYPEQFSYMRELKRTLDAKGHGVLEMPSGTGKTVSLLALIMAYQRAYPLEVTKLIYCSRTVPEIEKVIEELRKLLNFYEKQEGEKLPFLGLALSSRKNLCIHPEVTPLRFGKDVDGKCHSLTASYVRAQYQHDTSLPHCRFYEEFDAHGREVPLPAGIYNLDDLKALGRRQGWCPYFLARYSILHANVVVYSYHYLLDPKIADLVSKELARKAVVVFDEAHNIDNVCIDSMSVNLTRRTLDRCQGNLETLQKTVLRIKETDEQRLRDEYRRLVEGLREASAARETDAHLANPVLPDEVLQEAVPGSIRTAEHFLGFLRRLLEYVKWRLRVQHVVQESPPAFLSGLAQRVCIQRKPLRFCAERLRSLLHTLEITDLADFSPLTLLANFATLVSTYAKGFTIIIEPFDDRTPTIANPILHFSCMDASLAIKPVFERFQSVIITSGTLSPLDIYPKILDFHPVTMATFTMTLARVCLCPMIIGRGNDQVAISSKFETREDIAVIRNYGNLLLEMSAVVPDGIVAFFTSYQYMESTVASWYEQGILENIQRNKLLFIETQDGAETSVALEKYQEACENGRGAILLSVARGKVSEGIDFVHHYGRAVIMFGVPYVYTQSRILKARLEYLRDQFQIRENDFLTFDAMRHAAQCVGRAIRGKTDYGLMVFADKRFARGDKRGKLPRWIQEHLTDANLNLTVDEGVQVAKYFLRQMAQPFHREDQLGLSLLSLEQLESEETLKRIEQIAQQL
UniProt Q96LJ7, sequence (Q96LJ7 whole entry, looked up): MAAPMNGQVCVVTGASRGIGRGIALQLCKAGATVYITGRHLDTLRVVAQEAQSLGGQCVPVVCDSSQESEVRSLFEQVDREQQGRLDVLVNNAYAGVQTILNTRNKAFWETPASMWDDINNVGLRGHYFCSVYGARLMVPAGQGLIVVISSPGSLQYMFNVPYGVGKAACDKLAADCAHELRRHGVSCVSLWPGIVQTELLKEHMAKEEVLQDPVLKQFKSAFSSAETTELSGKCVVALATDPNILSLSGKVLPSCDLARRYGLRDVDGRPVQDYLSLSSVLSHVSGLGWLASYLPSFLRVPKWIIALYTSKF
UniProt O43237, sequence (O43237 whole entry, looked up): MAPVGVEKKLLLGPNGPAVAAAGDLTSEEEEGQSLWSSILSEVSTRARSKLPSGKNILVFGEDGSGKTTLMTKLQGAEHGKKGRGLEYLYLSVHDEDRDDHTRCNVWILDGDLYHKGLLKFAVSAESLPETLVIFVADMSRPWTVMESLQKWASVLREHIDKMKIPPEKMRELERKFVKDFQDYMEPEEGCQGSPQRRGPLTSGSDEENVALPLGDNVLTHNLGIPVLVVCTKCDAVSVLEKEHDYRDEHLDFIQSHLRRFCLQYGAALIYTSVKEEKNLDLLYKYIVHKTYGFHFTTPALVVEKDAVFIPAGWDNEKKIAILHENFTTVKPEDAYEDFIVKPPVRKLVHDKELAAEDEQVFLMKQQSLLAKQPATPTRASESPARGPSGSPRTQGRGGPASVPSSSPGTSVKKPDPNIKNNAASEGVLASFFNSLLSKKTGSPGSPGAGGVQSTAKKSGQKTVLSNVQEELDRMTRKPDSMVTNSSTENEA
UniProt O75911, sequence (O75911 whole entry, looked up): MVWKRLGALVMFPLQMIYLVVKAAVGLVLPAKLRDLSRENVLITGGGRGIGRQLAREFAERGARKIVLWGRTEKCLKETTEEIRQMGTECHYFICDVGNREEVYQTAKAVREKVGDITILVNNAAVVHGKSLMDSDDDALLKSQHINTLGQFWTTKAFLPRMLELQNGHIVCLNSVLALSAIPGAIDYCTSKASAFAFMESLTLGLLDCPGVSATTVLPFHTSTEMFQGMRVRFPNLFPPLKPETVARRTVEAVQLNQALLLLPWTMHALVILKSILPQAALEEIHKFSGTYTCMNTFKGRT
UniProt Q96DA6, sequence (Q96DA6 whole entry, looked up): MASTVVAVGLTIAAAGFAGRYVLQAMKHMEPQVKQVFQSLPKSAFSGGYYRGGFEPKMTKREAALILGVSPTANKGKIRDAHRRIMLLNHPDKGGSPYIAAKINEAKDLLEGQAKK
UniProt Q8N5C7, sequence (Q8N5C7 whole entry, looked up): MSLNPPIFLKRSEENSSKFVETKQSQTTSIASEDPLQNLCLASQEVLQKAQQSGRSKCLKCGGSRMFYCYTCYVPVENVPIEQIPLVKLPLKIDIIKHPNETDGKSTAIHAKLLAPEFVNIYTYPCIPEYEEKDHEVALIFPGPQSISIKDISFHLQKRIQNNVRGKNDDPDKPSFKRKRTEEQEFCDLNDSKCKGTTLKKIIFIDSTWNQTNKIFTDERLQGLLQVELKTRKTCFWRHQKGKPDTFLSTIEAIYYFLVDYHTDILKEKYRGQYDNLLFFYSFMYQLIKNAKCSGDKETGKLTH
UniProt Q9NXF7, sequence (Q9NXF7 whole entry, looked up): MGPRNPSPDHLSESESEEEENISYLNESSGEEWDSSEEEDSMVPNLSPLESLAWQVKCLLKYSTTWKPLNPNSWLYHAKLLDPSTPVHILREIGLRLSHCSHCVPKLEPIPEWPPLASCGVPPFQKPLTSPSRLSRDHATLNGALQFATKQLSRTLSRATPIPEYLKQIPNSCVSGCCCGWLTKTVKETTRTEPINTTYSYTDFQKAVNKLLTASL
UniProt P50570, sequence (P50570 whole entry, looked up): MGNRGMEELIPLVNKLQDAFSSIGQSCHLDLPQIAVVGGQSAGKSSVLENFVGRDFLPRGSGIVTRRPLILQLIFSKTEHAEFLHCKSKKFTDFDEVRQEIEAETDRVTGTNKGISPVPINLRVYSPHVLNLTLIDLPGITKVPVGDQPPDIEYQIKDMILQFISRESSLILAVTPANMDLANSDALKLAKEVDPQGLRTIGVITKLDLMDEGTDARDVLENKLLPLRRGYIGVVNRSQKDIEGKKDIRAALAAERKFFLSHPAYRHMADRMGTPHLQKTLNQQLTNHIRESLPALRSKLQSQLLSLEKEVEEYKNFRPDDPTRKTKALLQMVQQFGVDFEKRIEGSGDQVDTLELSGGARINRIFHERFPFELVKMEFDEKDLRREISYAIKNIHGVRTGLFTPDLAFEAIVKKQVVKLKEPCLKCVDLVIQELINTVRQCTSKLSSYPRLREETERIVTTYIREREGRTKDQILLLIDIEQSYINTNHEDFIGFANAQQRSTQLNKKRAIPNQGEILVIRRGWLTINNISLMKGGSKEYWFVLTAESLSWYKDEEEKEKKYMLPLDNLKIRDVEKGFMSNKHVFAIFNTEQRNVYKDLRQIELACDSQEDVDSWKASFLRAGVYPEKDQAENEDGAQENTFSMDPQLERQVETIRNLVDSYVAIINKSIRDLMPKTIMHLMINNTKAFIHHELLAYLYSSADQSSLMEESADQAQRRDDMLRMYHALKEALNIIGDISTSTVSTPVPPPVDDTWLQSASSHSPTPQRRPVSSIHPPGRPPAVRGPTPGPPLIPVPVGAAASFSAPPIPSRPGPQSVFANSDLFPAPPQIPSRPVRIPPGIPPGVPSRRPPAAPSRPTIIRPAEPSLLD

| Target | log2 fold change [1] | log2 fold change [2] | log2 fold change [3] | log2 fold change [4] | log2 fold change [5] | log2 fold change [6] | log2 fold change [7] | log2 fold change [8] | log2 fold change [9] | log2 fold change [10] | log2 fold change [11] | log2 fold change [12] | log2 fold change [13] | log2 fold change [14] | log2 fold change [15] | log2 fold change [16] | log2 fold change [17] | log2 fold change [18] | log2 fold change [19] | log2 fold change [20] |
| --- | --- | --- | --- | --- | --- | --- | --- | --- | --- | --- | --- | --- | --- | --- | --- | --- | --- | --- | --- | --- |
| DHRS1 (UniProt Q96LJ7) | 0.037 | 0.105 | 0.045 | 0.014 | 0 | 0.614 | 0.21 | -0.087 | 0.003 | 0.071 | 0.357 | -0.143 | -0.166 | -0.202 | 0.096 | 0.29 | -0.079 | 0.088 | 0.068 | -0.05 |
| DNM2 (UniProt P50570) | 0.022 | 0.017 | -0.023 | -0.02 | -0.081 | -0.075 | 0.029 | -0.014 | -0.012 | 0.076 | -0.016 | -0.043 | 0.009 | 0.024 | -0.057 | 0.016 | 0.033 | -0.007 | 0.036 | 0.054 |
| DNAJC19 (UniProt Q96DA6) | 0.045 | 0.024 | 0.038 | 0.029 | -0.054 | -0.153 | -0.006 | -0.013 | 0.016 | 0.023 | -0.02 | 0.001 | 0.043 | 0.069 | -0.121 | 0.003 | 0.035 | -0.013 | 0.005 | 0.007 |
| DHRS3 (UniProt O75911) | 0 | 0.027 | -0.083 | 0.001 | 0.143 | 0.018 | -0.017 | -0.056 | -0.055 | 0.03 | 0.075 | -0.037 | 0.019 | 0.027 | -0.037 | -0.078 | -0.04 | -0.035 | -0.051 | -0.048 |
| ERCC2 (UniProt P18074) | -0.01 | 0.003 | -0.165 | 0.014 | 0.016 | -0.068 | 0.03 | 0.078 | 0.021 | -0.016 | -0.024 | 0.014 | -0.005 | -0.038 | 0.035 | 0.166 | 0.036 | 0.021 | 0.095 | -0.007 |
| DHX16 (UniProt O60231) | -0.006 | 0 | -0.257 (active) | -0.001 | -0.025 | -0.002 | 0.009 | 0.004 | -0.045 | 0.159 | -0.014 | -0.018 | 0.024 | 0.036 | -0.002 | 0.017 | 0.059 | -0.011 | 0.017 | 0.032 |
| DCAF16 (UniProt Q9NXF7) | -0.04 | 0.017 | 0.039 | 0.034 | -0.052 | -0.027 | 0.018 | 0.055 | -0.047 | -0.105 | -0.036 | -0.013 | 0.059 | -0.015 | 0.063 | 0.151 | 0.185 | 0.042 | -0.016 | 0.024 |
| FAF2 (UniProt Q96CS3) | 0 | -0.026 | -0.034 | 0.103 | -0.029 | -0.044 | 0.03 | 0.053 | 0.008 | 0.044 | 0.015 | -0.021 | 0.008 | -0.016 | 0.009 | 0.038 | 0.008 | -0.039 | 0.036 | 0.021 |
| EIF3J (UniProt O75822) | 0.118 | -0.031 | 0.035 | 0.093 | -0.031 | -0.007 | -0.079 | -0.007 | -0.019 | -0.025 | 0.01 | -0.026 | -0.005 | 0.039 | -0.068 | 0.05 | -0.022 | 0.004 | 0.011 | 0.046 |
| DTWD1 (UniProt Q8N5C7) | 0.043 | 0.014 | 0.076 | 0 | -0.022 | 0.161 | -0.021 | -0.026 | -0.109 | 0.136 | 0.05 | -0.042 | 0.023 | 0.081 | -0.072 | 0.115 | -0.013 | 0.036 | -0.172 | -0.027 |
| DHCR24 (UniProt Q15392) | -0.036 | 0.02 | 0.157 | 0.04 | 0.041 | 1.14 (active) | 0.022 | 0.05 | -0.104 | 0.212 | 0.248 | 0.01 | -0.003 | -0.043 | 0.004 | -0.114 | -0.012 | 0.434 | 1.21 (active) | 0.088 |
| CTU1 (UniProt Q7Z7A3) | 0.026 | 0.041 | 0.02 | 0.005 | -0.054 | -0.052 | -0.041 | 0.007 | 0.007 | -0.021 | 0.011 | -0.023 | 0.061 | 0.059 | -0.022 | 0.065 | 0.034 | -0.035 | 0.043 | 0 |
| EDC3 (UniProt Q96F86) | -0.029 | -0.082 | -0.643 (active) | 0.013 | -0.117 | -0.223 | 0.019 | 0.011 | 0.039 | -0.049 | -0.046 | 0.085 | 0.021 | 0.037 | 0.088 | 0.046 | 0.008 | 0.1 | 0.049 | 0.055 |
| DBR1 (UniProt Q9UK59) | -0.04 | 0.02 | -0.043 | 0.037 | 0.006 | 0.032 | -0.026 | -0.012 | 0.065 | 0.114 | -0.005 | 0.028 | 0.007 | 0.049 | -0.007 | 0.024 | 0.037 | -0.033 | -0.16 | -0.022 |
| DYNC1LI2 (UniProt O43237) | 0.089 | 0.083 | 0.099 | 0.124 | 0.03 | -0.067 | 0.07 | 0.146 | 0.007 | 0.094 | 0.013 | -0.093 | -0.049 | -0.193 | 0.646 (active) | 0.001 | -0.027 | 0.076 | 0.017 | 0.05 |
| EHBP1L1 (UniProt Q8N3D4) | -0.044 | -0.054 | -0.077 | 0.083 | -0.001 | -0.034 | 0.05 | 0.086 | -0.049 | 0.028 | 0 | -0.02 | -0.003 | -0.043 | 0.011 | 0.034 | 0.007 | 0.025 | 0.026 | 0.016 |
